# Data taken from PubChem BioAssay (NCATS).
# Records with an inconclusive call do not appear. Activity calls are given as the source filed them. Unless noted, calls come from the whole dose curve.
# What was measured:
# [1] = Cytotoxicity counterscreen for inhibitors of SARS-CoV-2 cell entry (AID 1645845); settings: outcome: dose series up to 57.1 µM unless noted; note: nearly all actives have a fitted effect of over 50% in size
# Summary of the method: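 Expi293F/hACE2 cells seeded overnight; cpd pin-transferred in DMSO, 1 h preincubation, + media, 48 h 37 C 5% CO2; ATPLite 1step luminescence; normalized to cells and no cells.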
# [2] = Primary qHTS to identify inhibitors of SARS-CoV-2 cell entry (AID 1645846); settings: SARS-CoV-2 pseudovirus cell entry assay, luminescence; activity change, negative = inhibition: at 57.1 µM (top of the series) unless noted; note: nearly all actives have a fitted effect of over 45% in size; note: potency is the fitted concentration of half-maximal effect
# Summary of the method: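 HEK293 cells stably expressing human ACE2, pre-treated 1 h with compound, then infected with MLV particles pseudotyped with Wuhan-Hu-1 spike (C-terminal 19-aa truncation). Luciferase luminescence after 48 h at 37 °C, normalised to spike PP and bald PP.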
# [3] = VSVG counterscreen qHTS to identify inhibitors of SARS-CoV-2 cell entry (AID 1645847); note: potency is the fitted concentration of half-maximal effect; nearly all actives have a fitted effect of over 65% in size
# Summary of the method: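 HEK293-ACE2 cells (Expi293F, human ACE2) pretreated 1 h with compound, then infected with MLV-based VSV-G pseudotyped particles for 48 h at 37 C; luciferase luminescence normalized to VSV-G PP and bald PP wells.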
# [4] = target: Nuclear receptor subfamily 1 group I member 3 (Homo sapiens) (UniProt Q14994); experiment: Primary qHTS for antagonist of constitutive androstane receptor (CAR) against the NCATS DSHEA and TCM libraries (AID 1794836; active = well fitted curve in the direction sought with a large enough effect; an effect the other way counts as inactive or inconclusive)
# Nuclear receptor subfamily 1 group I member 3 (Homo sapiens), sequence (Q14994 whole entry, looked up): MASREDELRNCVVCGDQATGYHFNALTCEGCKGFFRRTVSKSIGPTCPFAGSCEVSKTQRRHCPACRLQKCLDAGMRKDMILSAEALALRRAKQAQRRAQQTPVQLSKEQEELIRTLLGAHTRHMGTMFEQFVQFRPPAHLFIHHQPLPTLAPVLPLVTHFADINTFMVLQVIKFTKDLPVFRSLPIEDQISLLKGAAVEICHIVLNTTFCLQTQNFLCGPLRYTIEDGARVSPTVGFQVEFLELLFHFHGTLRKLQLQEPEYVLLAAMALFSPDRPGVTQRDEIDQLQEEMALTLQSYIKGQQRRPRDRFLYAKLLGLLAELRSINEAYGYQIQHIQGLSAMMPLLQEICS
# Summary of the method: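 HepG2 cells stably carrying hCAR and a CYP2B6 luciferase reporter (2,500 cells/well) attached for 5 h, then received compounds with 48 uM CITCO for 24 h at 37C. ONE-Glo luminescence read antagonism; CellTiter-Fluor (405/540 nm) gave viability.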
# [5] = KB-8-5-11 P-gp reporter qHTS against the NCATS DSHEA and TCM libraries (AID 1919977; active = well fitted curve in the direction sought with a large enough effect; an effect the other way counts as inactive or inconclusive; note: 0% is about no effect)
# Summary of the method: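 P-gp-overexpressing KB-8-5-11 cells were screened in colchicine-free medium at 500 cells/well, as a titration series. Cells were exposed for 72 h at 37C. Viability was read by CellTiter-Glo luminescence after 30 min at room temperature.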
# [6] = qHTS profiling of the MIPE4 collection as inhibitors of Plasmodium falciparum (3D7) proliferation (AID 743344; call rule not given here;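 note: scaled between DMSO vehicle wells and 0.29 µM artemisinin as full inhibition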); settings: P. falciparum 3D7 in erythrocytes, SYBR Green DNA fluorescence, 72 h; at 28.5 µM (top of the series)
# Summary of the method: (§1)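 Erythrocytes infected with P. falciparum (0.3% parasitemia, 2.5% hematocrit) incubated with compounds 72 h at 37 C, 5% CO2. Lysis with saponin/Triton buffer containing SYBR Green I, overnight at room temperature in the dark; DNA fluorescence (485/535 nm) normalised to 0.29 uM artemisinin and DMSO.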
# [7] = qHTS profiling of the MIPE4 collection as inhibitors of Plasmodium falciparum (DD2) proliferation (Rep 2) (AID 743346; call rule not given here); settings: P. falciparum Dd2 in erythrocytes, SYBR Green DNA, 72 h; at 28.5 µM (top of the series)
# Summary of the method: as §1
# [8] = qHTS profiling of the MIPE4 collection as inhibitors of Plasmodium falciparum (HB3) proliferation (AID 743347; call rule not given here;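 note: plate controls were DMSO vehicle wells for no effect and artemisinin wells for full effect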); settings: P. falciparum HB3 in erythrocytes, SYBR Green DNA, 72 h; at 28.5 µM (top of the series)
# Summary of the method: as §1
# [9] = target: Alpha-galactosidase (Coffea arabica) (UniProt Q42656); experiment: Counterscreen for Glucocerebrosidase Inhibitors: qHTS Assay for Coffee Bean alpha-Galactosidase at pH 4.5 (AID 957; active = well fitted curve in the direction sought with a large enough effect; an effect the other way counts as inactive or inconclusive;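 note: plate controls were enzyme alone for no effect and no enzyme for full effect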)
# Alpha-galactosidase (Coffea arabica), sequence (Q42656 whole entry, looked up): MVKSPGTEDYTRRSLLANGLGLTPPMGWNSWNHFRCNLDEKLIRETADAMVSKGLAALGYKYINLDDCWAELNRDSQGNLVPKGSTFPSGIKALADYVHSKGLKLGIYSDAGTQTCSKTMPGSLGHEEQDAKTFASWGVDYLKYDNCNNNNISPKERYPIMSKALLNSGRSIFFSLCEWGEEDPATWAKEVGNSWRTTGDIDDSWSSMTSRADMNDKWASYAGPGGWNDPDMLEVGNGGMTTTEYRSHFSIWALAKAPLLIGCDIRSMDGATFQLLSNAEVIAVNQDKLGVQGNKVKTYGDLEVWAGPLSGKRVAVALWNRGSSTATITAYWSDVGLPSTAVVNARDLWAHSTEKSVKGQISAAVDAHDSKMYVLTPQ
# Summary of the method: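 AC50 values derive from Hill-equation modeling of concentration-response data, normalized to no-enzyme and full-activity controls. The pH 4.5 citrate assay used 2 nM coffee bean enzyme and 80 uM fluorogenic substrate for 20 min.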
# [10] = target: Alpha-galactosidase (Coffea arabica) (UniProt Q42656); experiment: Counterscreen for Glucocerebrosidase Inhibitors: qHTS Assay for Coffee Bean alpha-Galactosidase at pH 5.9 (AID 998; active = well fitted curve in the direction sought with a large enough effect; an effect the other way counts as inactive or inconclusive;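 note: plate controls were uninhibited enzyme for no effect and no-enzyme basal signal for full effect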)
# Summary of the method: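 Green coffee bean enzyme (2 nM final) was incubated with compounds (0.7 nM–77 uM) and 4-methylumbelliferyl alpha-D-galactopyranoside (80 uM) in citrate buffer pH 5.9, 20 min at room temperature. High-pH stop; fluorescence 365/440 nm; AC50 from Hill fits.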
# [11] = Validation screen for inhibitors of Lassa infection (AID 463096); note: % is set by controls: 0 for no effect and ±100 for the full control effect
# [12] = target: Glutathione peroxidase 1 (Homo sapiens) (UniProt P07203); experiment: Primary qHTS Assay for Inhibitors of Recombinant Selenoprotein Glutathione Peroxidase 1 (GPX1) (AID 1845191; active = well fitted curve in the direction sought with a large enough effect; an effect the other way counts as inactive or inconclusive; note: nearly all actives have a fitted effect of over 65% in size)
# Glutathione peroxidase 1 (Homo sapiens), sequence (P07203 whole entry, looked up): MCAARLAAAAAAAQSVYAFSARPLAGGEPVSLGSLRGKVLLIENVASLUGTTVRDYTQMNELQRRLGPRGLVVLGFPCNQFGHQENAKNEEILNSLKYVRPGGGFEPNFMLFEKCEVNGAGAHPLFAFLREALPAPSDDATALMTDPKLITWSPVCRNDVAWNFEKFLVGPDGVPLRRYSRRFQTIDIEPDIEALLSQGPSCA
# Summary of the method: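 Recombinant GPX1 (10 nM final) was preincubated with compound for 30 min at room temperature, then reacted with 1 mM GSH, 0.5 mM CHP, 0.5 mM NADPH and 100 nM glutathione reductase; NADPH fluorescence (340/450 nm) was read at 0 and 15 min.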
# [13] = target: Phospholipid hydroperoxide glutathione peroxidase GPX4 (Homo sapiens) (UniProt P36969); experiment: Primary qHTS Assay for Inhibitors of Recombinant Selenoprotein Glutathione Peroxidase 4 (GPX4) (AID 1845192; active = well fitted curve in the direction sought with a large enough effect; an effect the other way counts as inactive or inconclusive; note: % is set by controls: 0 for no effect and ±100 for the full control effect; nearly all actives have a fitted effect of over 65% in size)
# Phospholipid hydroperoxide glutathione peroxidase GPX4 (Homo sapiens), sequence (P36969 whole entry, looked up): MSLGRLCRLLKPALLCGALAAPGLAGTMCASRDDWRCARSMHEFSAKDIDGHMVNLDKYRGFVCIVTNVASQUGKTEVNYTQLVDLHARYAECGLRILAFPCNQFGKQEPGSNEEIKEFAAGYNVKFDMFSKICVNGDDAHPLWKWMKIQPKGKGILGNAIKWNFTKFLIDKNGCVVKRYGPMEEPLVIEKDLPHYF
# Summary of the method: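 GR-coupled readout: 100 nM GR, 1 mM GSH, 0.5 mM NADPH; NADPH fluorescence (ex 340/em 450 nm) read at t=0 and after 15 min RT. GPX4 200 nM, preincubated 30 min with compound; substrate 0.5 mM CHP.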
# [14] = qHTS drug screen for cell cycle checkpoint inhibitors in PARPi-resistant BRCA-mutant ovarian cancer cell lines. (AID 1963452); settings: PEO1/OlaR viability, CellTiter-Glo luminescence, 96 h, stronger effect = lower value
# Summary of the method: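 PEO1, PEO4 and PEO1/OlaR ovarian cancer cells, 600 per well, exposed 96 h at 37C to a dilution series. Viability read by CellTiter-Glo luminescence, normalized to DMSO and empty wells; activity summarized as Z-AUC.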
# [15] = target: Bile acid receptor (Homo sapiens) (UniProt Q96RI1); experiment: qHTS assay for small molecule agonists of farnesoid X receptor signaling (AID 588527); settings: HEK293T FXR-UAS-bla, beta-lactamase ratio, 16 h; stronger effect = higher value;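 note: 0% = vehicle basal and 100% = reference agonist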
# Bile acid receptor (Homo sapiens), sequence (Q96RI1 whole entry, looked up): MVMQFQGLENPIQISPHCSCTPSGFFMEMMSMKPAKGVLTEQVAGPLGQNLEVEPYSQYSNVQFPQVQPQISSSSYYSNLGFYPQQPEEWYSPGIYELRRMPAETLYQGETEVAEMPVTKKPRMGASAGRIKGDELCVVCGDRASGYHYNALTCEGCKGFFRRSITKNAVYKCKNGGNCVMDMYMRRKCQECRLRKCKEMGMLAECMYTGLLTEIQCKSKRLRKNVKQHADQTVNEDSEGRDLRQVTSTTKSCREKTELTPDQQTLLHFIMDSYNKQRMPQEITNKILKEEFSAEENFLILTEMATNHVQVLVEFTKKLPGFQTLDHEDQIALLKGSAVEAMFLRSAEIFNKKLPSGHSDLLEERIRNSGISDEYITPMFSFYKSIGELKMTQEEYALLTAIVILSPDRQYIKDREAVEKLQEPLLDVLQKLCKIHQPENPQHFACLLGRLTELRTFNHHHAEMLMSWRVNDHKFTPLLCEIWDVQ
# Summary of the method: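 Agonist-mode beta-lactamase reporter in GeneBLAzer FXR-UAS-bla HEK293T cells, titration up to 92 uM, 16 h exposure at 37 C, CCF4 fluorescence. Response scaled to DMSO (0%) and 100 uM chenodeoxycholic acid (100%), then Hill-fitted for EC50 and efficacy.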
# [16] = measured here: PEO1 parental Z-AUC
compound,measurement,setting,value
CCc1ccc(N(CC(C)C)S(=O)(=O)c2ccc(OCC3CCOCC3)c(CO)c2)cc1,Potency,[1],inactive
same,"activity change, negative = inhibition",[2],-88.5%
same,Potency,[3],24.1 µM (active)
Cc1cc(-c2cc(OC(=O)c3ccccc3)ccc2Cl)cc2nnc(Nc3ccc(OCCN4CCCC4)cc3)nc12,Potency,[1],inactive
same,"activity change, negative = inhibition",[2],-21.1% [at 27.1 µM]
COc1ccc(Cl)c(Nc2nc3ccccc3nc2NS(=O)(=O)c2cccc(NC(=O)C(C)(C)N)c2)c1,Potency,[1],inactive
same,"activity change, negative = inhibition",[2],-26.9%
O=C(c1ccc(Nc2nc(C3CC3)cn3c(-c4cn[nH]c4)cnc23)c(F)c1)N1CCOCC1,Potency,[1],inactive
same,"activity change, negative = inhibition",[2],-58.9%
same,Potency,[3],8.57 µM (active)
CC(C)OC(=O)[C@H](C)N[P@](=O)(OC[C@H]1O[C@@H](n2ccc(=O)[nH]c2=O)[C@](C)(F)[C@@H]1O)Oc1ccccc1,Potency,[1],inactive
same,"activity change, negative = inhibition",[2],-40%
same,Potency,[3],30.4 µM (active)
COc1ccc(N2C(=O)N(c3c(C)cccc3Cl)Cc3cnc(Nc4ccc(C5CCN(C)CC5)cc4OC)nc32)nc1,Potency,[2],35.5 µM (active)
CC[C@H](CC[C@@H](C)[C@H]1CC[C@H]2[C@@H]3CC=C4C[C@@H](O)CC[C@]4(C)[C@H]3CC[C@]12C)C(C)C,Potency,[1],inactive
same,Potency,[4],inactive
same,Potency,[5],inactive
COc1cc2c(Oc3ccc4[nH]c(C)cc4c3F)ccnc2cc1OCC1(N)CC1,Potency,[2],11.2 µM (active)
C[C@@H](Oc1ccc2[nH]nc(/C=C/c3cnn(CCO)c3)c2c1)c1c(Cl)cncc1Cl,"activity change, negative = inhibition",[2],-97.5%
Cn1cc(/C=C2\C(=O)Nc3cccnc32)c2ccccc21,Potency,[1],inactive
same,Potency,[3],0.152 µM (active)
O=C(NCc1ccccc1)c1csc(Nc2ccncn2)n1,"parasite growth, % of DMSO control",[6],30.1%
same,"parasite growth, % of control (lower = inhibition)",[7],36.6%
same,"growth, % of control",[8],31.7%
same,Potency,[1],inactive
N#C/C(=C1/Nc2ccccc2S1)c1ccnc(OCc2ccc(CN3CCOCC3)cc2)n1,"activity change, negative = inhibition",[2],-97.6%
CC(C)Oc1ccc(-c2nc(-c3cccc4c3CC[C@@H]4NCCO)no2)cc1C#N,Potency,[2],inactive
C[C@H]1[C@H](C)CC[C@]2(C(=O)O)CC[C@]3(C)C(=CC[C@@H]4[C@@]5(C)C[C@@H](O)[C@H](O)[C@@](C)(CO)[C@@H]5CC[C@]43C)[C@H]12,Potency,[1],inactive
same,Potency,[2],inactive
same,Potency,[5],inactive
NS(=O)(=O)OC[C@@H]1C[C@@H](n2ccc3c(N[C@H]4CCc5ccccc54)ncnc32)C[C@@H]1O,"activity change, negative = inhibition",[2],-87.9%
CN(CCOc1ccc(C[C@H](Nc2ccccc2C(=O)c2ccccc2)C(=O)O)cc1)c1ccccn1,outcome,[9],inactive
same,outcome,[10],inactive
same,Potency,[11],inactive
same,Potency,[1],inactive
Fc1ccc(-c2csc3ncnc(NCc4ccc5c(c4)OCO5)c23)cc1,Potency,[2],10 µM (active)
C[C@H](CCC(=O)O)[C@H]1CC[C@H]2[C@@H]3[C@H](O)C[C@@H]4C[C@H](O)CC[C@]4(C)[C@H]3CC[C@]12C,"activity change, negative = inhibition",[2],-12.9%
COc1cc(OCc2cccc(-c3ccccc3)c2C)cc(OC)c1CN1CCCC[C@H]1C(=O)O,"activity change, negative = inhibition",[2],-88.4%
Cn1c(CCCCCCC(=O)NO)nc2cc(N(CCCl)CCCl)ccc21,Potency,[1],inactive
same,Potency,[12],inactive
same,Potency,[13],inactive
same,Z-AUC,[14],-0.877 (inactive)
same,Z-AUC,[14]; [16],-0.482
same,Z-AUC,[14]; measured here: PEO4 Z-AUC,-0.0287
CCOC(=O)CCNc1cc(N2CCc3ccccc3CC2)nc(-c2ccccn2)n1,"activity change, negative = inhibition",[2],-97.3%
COc1cccc(-c2cc(F)ccc2C2Cc3nc(N)nc(C)c3C(=O)N2)n1 (stereo not given),"activity change, negative = inhibition",[2],-91.7%
COC1=C(OC)C(=O)C(C/C=C(\C)CC/C=C(\C)CC/C=C(\C)CC/C=C(/C)CC/C=C(\C)CC/C=C(\C)CC/C=C(\C)CC/C=C(\C)CC/C=C(\C)CCC=C(C)C)=C(C)C1=O,"activity change, negative = inhibition",[2],-14.5%
CC(=O)c1cnc2ccc(-c3cc(Cl)c(O)c(Cl)c3)nc2c1NC1CCC(CN(C)C)CC1 (stereo not given),"activity change, negative = inhibition",[2],-98.1% [at 11.3 µM]
CC(C)=CCC/C(C)=C/CC/C(C)=C/CSc1ccccc1C(=O)O,outcome,[9],inactive
same,outcome,[10],inactive
same,Potency,[11],inactive
same,Potency,[1],inactive
same,"activity change, negative = inhibition",[2],-15.6%
C[C@H]1CC2[C@@H]3CCC4=CC(=O)C=C[C@]4(C)[C@@]3(F)[C@@H](O)C[C@]2(C)[C@@]1(O)C(=O)CO (stereo not given in full),Potency,[11],inactive
same,Potency,[1],inactive
same,Potency,[2],inactive
CC1(C)C(=O)N(c2ccc(C#N)c(C(F)(F)F)c2)C(=S)N1Cc1ccc(-c2cn[nH]n2)cc1,Potency,[1],inactive
same,Potency,[12],inactive
same,Potency,[13],inactive
same,Z-AUC,[14],0.1 (inactive)
same,Z-AUC,[14]; [16],0.427
same,Z-AUC,[14]; measured here: PEO4 Z-AUC,0.68
Clc1ccc(-c2nc3sccn3c2/C=N/OCc2ccc(Cl)c(Cl)c2)cc1,activation,[15],14.7% (inactive)
same,Potency,[1],inactive
same,"activity change, negative = inhibition",[2],-8.8%
